Test results as given in the supplement of paper PMC8728848.
The full list was thinned out, with the strongest signals kept by preference.

What was measured:
Experiment in all cases: glycan array binding signal (z-score within array); higher = stronger binding
Details in all cases: glycan notation: IUPAC condensed, linker removed; mutation: E227G
[1] = target: Fuc(a1-2)Gal(b1-3)GalNAc(a1-3)[Fuc(a1-2)]Gal(b1-4)Glc
Procedure, shortened: (§1)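 Glycan array data were curated from 3228 arrays in the Consortium for Functional Glycomics database and kept only where the protein sequence was available. Glycan names were converted to IUPAC-condensed notation, and columns mapping to the same glycan were averaged. The binding signal is a within-array Z-score, averaged across arrays of the same protein sequence at different concentrations or buffers and across linkers. Negative Z-scores can be read as non-binding.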

[2] = target: Fuc(a1-2)Gal(b1-3)GlcNAc(b1-3)[Gal(b1-4)GlcNAc(b1-6)]Gal(b1-4)Glc
Procedure, shortened: as §1

[3] = target: Fuc(a1-2)Gal(b1-3)[Fuc(a1-4)]GlcNAc(b1-2)Man(a1-3)[Fuc(a1-2)Gal(b1-3)[Fuc(a1-4)]GlcNAc(b1-2)Man(a1-3)]Man(b1-4)GlcNAc(b1-4)GlcNAc
Procedure, shortened: as §1

Fuc(a1-2)Gal(b1-4)Glc = target: Fuc(a1-2)Gal(b1-4)Glc
Procedure, shortened: as §1

[4] = target: Fuc(a1-2)Gal(b1-4)GlcNAc(b1-2)Man
Procedure, shortened: as §1

[5] = target: Fuc(a1-2)Gal(b1-4)[Fuc(a1-3)]GlcNAc(b1-2)Man(a1-3)[Fuc(a1-2)Gal(b1-4)[Fuc(a1-3)]GlcNAc(b1-2)Man(a1-6)]Man(b1-4)GlcNAc(b1-4)[Fuc(a1-6)]GlcNAc
Procedure, shortened: as §1

[6] = target: Fuc(a1-2)Gal(b1-4)[Fuc(a1-3)]GlcNAc(b1-3)GalNAc
Procedure, shortened: as §1

Fuc(a1-2)[Gal(a1-3)]Gal = target: Fuc(a1-2)[Gal(a1-3)]Gal
Procedure, shortened: as §1

[7] = target: Fuc(a1-2)[Gal(a1-3)]Gal(b1-4)GlcNAc(b1-2)Man(a1-3)[Fuc(a1-2)[Gal(a1-3)]Gal(b1-4)GlcNAc(b1-2)Man(a1-6)]Man(b1-4)GlcNAc(b1-4)[Fuc(a1-6)]GlcNAc
Procedure, shortened: as §1

[8] = target: Fuc(a1-2)[Gal(a1-3)]Gal(b1-4)GlcNAc(b1-3)[Fuc(a1-2)[Gal(a1-3)]Gal(b1-4)GlcNAc(b1-6)]GalNAc
Procedure, shortened: as §1

[9] = target: Fuc(a1-2)[GalNAc(a1-3)]Gal(b1-3)GalNAc(b1-3)Gal(a1-4)Gal(b1-4)Glc
Procedure, shortened: as §1

[10] = target: Gal(a1-3)Gal(b1-3)GlcNAc(b1-2)Man(a1-3)[Gal(a1-3)Gal(b1-3)GlcNAc(b1-2)Man(a1-6)]Man(b1-4)GlcNAc(b1-4)GlcNAc
Procedure, shortened: as §1

[11] = target: Gal(a1-4)Gal(b1-3)GlcNAc(b1-2)Man(a1-3)[Gal(a1-4)Gal(b1-3)GlcNAc(b1-2)Man(a1-6)]Man(b1-4)GlcNAc(b1-4)GlcNAc
Procedure, shortened: as §1

Gal(b1-2)Gal = target: Gal(b1-2)Gal
Procedure, shortened: as §1

Gal(b1-3)Gal(b1-4)GlcNAc = target: Gal(b1-3)Gal(b1-4)GlcNAc
Procedure, shortened: as §1

Gal(b1-3)GalNAc = target: Gal(b1-3)GalNAc
Procedure, shortened: as §1

[12] = target: Gal(b1-3)GalNAc(b1-4)Gal(b1-4)Glc
Procedure, shortened: as §1

[13] = target: Gal(b1-3)GlcNAc(b1-2)Man(a1-3)[Gal(b1-3)GlcNAc(b1-2)Man(a1-6)]Man(b1-4)GlcNAc(b1-4)GlcNAc
Procedure, shortened: as §1

[14] = target: Gal(b1-3)GlcNAc(b1-3)GalNAc
Procedure, shortened: as §1

[15] = target: Gal(b1-3)GlcNAc(b1-6)Gal(b1-4)GlcNAc
Procedure, shortened: as §1

Gal(b1-3)GlcNAc6S = target: Gal(b1-3)GlcNAc6S
Procedure, shortened: as §1

[16] = target: Gal(b1-3)[Fuc(a1-4)]GlcNAc
Procedure, shortened: as §1

[17] = target: Gal(b1-3)[Neu5Ac(a2-6)]GalNAc
Procedure, shortened: as §1

Gal(b1-4)Glc6S = target: Gal(b1-4)Glc6S
Procedure, shortened: as §1

[18] = target: Gal(b1-4)GlcNAc(b1-2)Man(a1-6)Man(b1-4)GlcNAc(b1-4)GlcNAc
Procedure, shortened: as §1

[19] = target: Gal(b1-4)GlcNAc(b1-3)Gal(b1-4)GlcNAc(b1-2)Man(a1-3)[Gal(b1-4)GlcNAc(b1-3)Gal(b1-4)GlcNAc(b1-2)Man(a1-6)]Man(b1-4)GlcNAc(b1-4)[Fuc(a1-6)]GlcNAc
Procedure, shortened: as §1

[20] = target: Gal(b1-4)GlcNAc(b1-3)Gal(b1-4)GlcNAc(b1-3)Gal(b1-4)GlcNAc(b1-3)Gal(b1-4)GlcNAc(b1-2)Man(a1-3)[Gal(b1-4)GlcNAc(b1-3)Gal(b1-4)GlcNAc(b1-3)Gal(b1-4)GlcNAc(b1-3)Gal(b1-4)GlcNAc(b1-2)Man(a1-6)]Man(b1-4)GlcNAc(b1-4)GlcNAc
Procedure, shortened: as §1

Gal3S6S(b1-4)GlcNAc6S = target: Gal3S6S(b1-4)GlcNAc6S
Procedure, shortened: as §1

Gal6S(b1-3)GlcNAc = target: Gal6S(b1-3)GlcNAc
Procedure, shortened: as §1

Gal6S(b1-3)GlcNAc6S = target: Gal6S(b1-3)GlcNAc6S
Procedure, shortened: as §1

Gal6S(b1-4)Glc6S = target: Gal6S(b1-4)Glc6S
Procedure, shortened: as §1

Gal6S(b1-4)GlcNAc6S = target: Gal6S(b1-4)GlcNAc6S
Procedure, shortened: as §1

[21] = target: GalNAc(b1-4)GlcNAc(b1-2)Man(a1-3)[GalNAc(b1-4)GlcNAc(b1-2)Man(a1-6)]Man(b1-4)GlcNAc(b1-4)GlcNAc
Procedure, shortened: as §1

GalNAc(b1-6)GalNAc = target: GalNAc(b1-6)GalNAc
Procedure, shortened: as §1

B1: Epa1-NP-mutant-E227G (Candida glabrata), Q6VBJ0 (protein)
chain: MILNPALFLNKCVCIYTTLILLLLTNGGYATSSNDISLASKDPTTFPLGCSPDITTPKKGLSMELYSYDFRKKGSYPCWDAAYLDPNYPRTGYKSHRLLAKVDGVTGNINFYYHATKGCTPQLGHLPASYNYPKPLTMTNFTMLLYGYFRPKVTGFHTFTISADDLLFVNFGAGNAFDCCRRDSSADHFGNYQAYAIWGSKTAKDELTVHLDAGVYYPIRLFYNNRGYDGALSFTFKTESNENTVSDFSEYFFSLDDTEEGCPGLISYDSSCASVKTSKIIGIDYHTETPNENLVPITKTIYHLGIPCTGTTTTPLCGSGFYDPLANKCVTINTSSTSSVTKTTSHTTSKEVSFHSSISSQKTLIPKSIPSPYGPIKSQSIPTEMETSSEISSSEYAFSDVISTPSHSPYTKKHSSLNSSSYTSTVIHSLTSYSISQGIFSTSLSEQNITSKSSTDKFSTATSMSNNITQSSIIISQFSTNNENYTTTSMHTSSDKISTETLNNSISTTTSILFSNSSTILKNNTTIISSDKDTHYHPVNPTIVCSTNKTEIICASITQPSISNSNNHWSSSVLKFNSTTVRSTLPSSAGSNETSINVPFSSSTESNTSTSSTSTSNSKMVRSTLPSSAGSNETSISVPFSSSTESNTSTSSTSTSNSKMVRSTLPSSAGSNETSINVPFSSSTESNTSTSSTSTSNSKTVRSTPFSSAGIIMTSLSQRNNKSASSYASSNSKCYNTADSCRKVHSTPSYLLTSSYTSEGVDYDCSLVSTKLKINDTNCVNNKHTTKSCLKTSVTTTIPTLEIKTARKSSSNTIGLHSYPTSSPNKSISSAPIIGYISSFKTIKTASPSYQTSDLTTITTITSLNNPGSTAVENTHESNDKSRKTSSNDISSKHSVIKETKDAVESSNKSHQTNTLKCSSIIIASSSHNSYESLGGTTLTLTLSKVYSPQNNDTLPFLEISEVNPSRTVLPESSKMMQYLTSTEERNKTARNTIATNIVSISTFHFEGEGNAIRMGYTQLLLMLIGIIVMNIGT
- glycan array binding signal (z-score) [1]: -0.144
- glycan array binding signal (z-score) [2]: -0.113
- glycan array binding signal (z-score) [3]: -0.037
- glycan array binding signal (z-score) (Fuc(a1-2)Gal(b1-4)Glc): -0.104
- glycan array binding signal (z-score) [4]: -0.202
- glycan array binding signal (z-score) [5]: -0.014
- glycan array binding signal (z-score) [6]: 0.012
- glycan array binding signal (z-score) (Fuc(a1-2)[Gal(a1-3)]Gal): -0.147
- glycan array binding signal (z-score) [7]: -0.133
- glycan array binding signal (z-score) [8]: -0.138
- glycan array binding signal (z-score) [9]: -0.175
- glycan array binding signal (z-score) [10]: 0.258
- glycan array binding signal (z-score) [11]: -0.089
- glycan array binding signal (z-score) (Gal(b1-2)Gal): -0.17
- glycan array binding signal (z-score) (Gal(b1-3)Gal(b1-4)GlcNAc): 1.84
- glycan array binding signal (z-score) (Gal(b1-3)GalNAc): 1.39
- glycan array binding signal (z-score) [12]: 4.13
- glycan array binding signal (z-score) [13]: 1.06
- glycan array binding signal (z-score) [14]: -0.236
- glycan array binding signal (z-score) [15]: 4.84
- glycan array binding signal (z-score) (Gal(b1-3)GlcNAc6S): 2.52
- glycan array binding signal (z-score) [16]: -0.184
- glycan array binding signal (z-score) [17]: 1.35
- glycan array binding signal (z-score) (Gal(b1-4)Glc6S): 7.04
- glycan array binding signal (z-score) [18]: -0.117
- glycan array binding signal (z-score) [19]: 0.016
- glycan array binding signal (z-score) [20]: -0.21
- glycan array binding signal (z-score) (Gal3S6S(b1-4)GlcNAc6S): 0.516
- glycan array binding signal (z-score) (Gal6S(b1-3)GlcNAc): 0.07
- glycan array binding signal (z-score) (Gal6S(b1-3)GlcNAc6S): 3.58
- glycan array binding signal (z-score) (Gal6S(b1-4)Glc6S): 13
- glycan array binding signal (z-score) (Gal6S(b1-4)GlcNAc6S): 12.7
- glycan array binding signal (z-score) [21]: -0.164
- glycan array binding signal (z-score) (GalNAc(b1-6)GalNAc): -0.146
